TWEAK Fn14 block: TWEAK-Fn14 signaling inhibition. TWEAK-stimulated Fn14 reporter cells, luciferase luminescence, 8 h. actives 2% (n = 360,000). AID 1159606. inhibition, % at 10 µM; in the data active means inhibition above about 50%
TROY NFkB inh: blocks TROY-dependent signaling in reporter cells; actives 0.98% (n = 360,000); inhibition, % at 10 µM; AID 1347056; Q293 LMP1-TROYcd NF-kB luciferase reporter, 4 h;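 active means compounds whose plate-normalised and pattern-corrected inhibition of the luciferase reporter signal at the single screening dose is 50% or more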
EBV LMP1 NFkB: inhibitors of Epstein-Barr LMP1-induced NF-kappaB reporter; LMP1-induced NF-kappaB luciferase reporter cells, luminescence; inhibition, % at 12.5 µM; actives 0.69% (n = 350,000); in the data active means inhibition above about 41%;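 further: 0% = neutral control wells and 100% = reference inhibitor control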
LGR2 inh: inhibitors of bursicon-induced Drosophila LGR2 receptor cAMP signaling; HEK293 LGR2, CRE-luciferase, bursicon-stimulated, 4 h; inhibition, % at 9.99 µM; actives 0.35% (n = 380,000); AID 720647;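 active means drop in luminescence signal, shown as inhibition above about 50% in the replicate tests, limit read from the data, passing the limit was not always enough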;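 further: agonist challenge used bursicon conditioned medium at about half maximal strength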
EWS-Fli block: EWS/Fli transcriptional activity inhibition. actives 0.67% (n = 350,000). inhibition, % at 12.6 µM. AID 651661. A673 NR0B1-luciferase reporter, viability-normalised;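 active means mean inhibition of at least 50% after viability correction, with every replicate also passing that limit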;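 further: firefly luciferase signal divided by Alamar Blue viability fluorescence both relative to DMSO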
An asterisk follows results filed as active; x = not tested or not shown. In the library only some 2.5% were active in any assay of this set; here they are far more common.

SMILES	TWEAK Fn14 block	TROY NFkB inh	EBV LMP1 NFkB	LGR2 inh	EWS-Fli block
CN(C)S(=O)(=O)c1cccc(NC(=S)N/N=C/c2cccc(O)c2)c1	-3.8	0.1	0.9	-11.2	12.4
CCCc1nc([N+](=O)[O-])c(S(=O)(=O)c2ccccc2)n1CC(C)C	83.2*	25.7	10.9	13.4	-24.2
O=C(C[C@@H]1C[C@@H]2c3cc(NC(=O)C4CCC4)ccc3O[C@@H]2[C@H](CO)O1)NCc1ccccc1F	x	x	x	-5.3	-3.6
O=C1c2cccnc2C(=O)N1C1CCCCC1	-0.5	13.0	-2.1	-0.7	9.0
Cc1noc(C)c1NC(=O)Nc1ccc2c(c1)C(=O)N([C@@H](C)CO)C[C@@H](C)[C@@H](CN(C)C(=O)Nc1ccc3c(c1)OCO3)OCCCC[C@@H](C)O2	x	x	x	-15.2	-9.2
CC1(C(=O)NCc2cccs2)Cc2c(-c3cccc(C(F)(F)F)c3)ccnc2O1 (stereo not given)	22.4	20.5	x	1.3	55.3*
c1cc(-c2cnc3cccnn23)c2cccnc2c1	61.4*	35.8	x	x	2.7
C[C@@H]1CN([C@@H](C)CO)C(=O)c2cc(NC(=O)C3CC3)ccc2O[C@@H]1CN(C)C(=O)Nc1ccc(C(F)(F)F)cc1	x	x	x	-0.9	-9.3
O=C1OCC2=C1C(c1ccc(F)cc1)c1cc3c(cc1N2)OCO3 (stereo not given)	-10.6	-0.9	-4.1	x	66.6*
CC1=C(C#N)c2nc(N)c(C#N)c(C)c2/C1=C\c1ccc(-c2ccccc2C(=O)O)o1	70.3*	25.0	30.5	26.5	-25.4
C[C@H](CO)N1C[C@H](C)[C@H](CN(C)C(=O)CN2CCOCC2)Oc2ncc(-c3cncnc3)cc2C1=O	x	x	x	-7.8	-3.6
COC(=O)CSc1ncnc2c1sc1nc3c(cc12)COC(C)(C)C3	12.4	1.7	51.3*	3.7	39.3
Cc1noc(C)c1S(=O)(=O)N(C)C[C@H]1Oc2ccc(NC(=O)C3CCCCC3)cc2CC(=O)N([C@@H](C)CO)C[C@H]1C	x	x	x	18.9	2.6
O=C(CSc1nnc2nnc3ccccc3n12)N1CCOCC1	63.7*	67.9*	18.9	-14.2	-5.1
O=C(N/N=C/c1cccnc1)c1cc(-c2cccs2)nc2ccccc12	-11.0	-1.5	57.7*	11.2	x
O=C(N[C@H]1c2ccccc2C[C@H]1O)C1=C[C@H](c2coc3ccccc3c2=O)C[C@H](OCCCCO)O1	x	x	x	x	-6.2
C[C@H](CO)N1C[C@H](C)[C@@H](CN(C)Cc2ccccc2C(=O)O)Oc2cc(-c3ccc(C(=O)N(C)C)cc3)ccc2S1(=O)=O	x	x	x	5.7	-3.7
CCOc1ccc(N(CC(=O)Nc2ccccc2C)S(=O)(=O)c2c(C)noc2C)cc1	22.9	19.1	11.6	2.9	57.9*
Cc1ccccc1S(=O)(=O)N1C[C@H](O)COC[C@@H]2O[C@@H](CC(=O)O)CC[C@H]21	x	x	x	-6.5	-2.6
O=C1N/C(=C/c2cccn2-c2ccc(F)cc2)C(=O)N1Cc1ccccc1F	74.9*	-27.4	0.0	-13.1	x
Cc1ccc(Cl)cc1N1CCN(C(=O)c2ccc(CS(=O)Cc3ccc(Cl)cc3)o2)CC1 (stereo not given)	10.0	53.6*	-0.8	5.5	6.0
C[C@@H]1CN([C@H](C)CO)C(=O)c2cc(-c3ccc(C#N)cc3)cnc2O[C@@H]1CN(C)Cc1ccccn1	x	x	x	15.3	-6.3
c1ccc2c(Nc3nc(N4CCOCC4)c4ccccc4n3)cccc2c1	52.0*	18.7	-1.7	7.7	17.6
O=c1cnnc(N/N=C/c2ccccn2)[nH]1	-6.8	19.7	76.0*	29.4	45.4
CCOC(=O)N1CCN(c2ncnc3c2[nH]c2ccc(OC)cc23)CC1	17.5	-4.8	20.3	x	x
SMILES	TWEAK Fn14 block	TROY NFkB inh	EBV LMP1 NFkB	LGR2 inh	EWS-Fli block
O=C(Nc1ccc(F)cc1)N[C@H]1CC[C@@H](CC(=O)N2CCOCC2)O[C@H]1CO	x	x	x	1.0	0.9
C/C=C/c1ccc([C@H]2[C@@H](CO)N(Cc3cncnc3)C23CN(C(=O)CC2CC2)C3)cc1	x	x	x	-0.4	2.6
CC(NC(=O)CN(c1cccc(C(F)(F)F)c1)S(=O)(=O)c1ccc(Cl)c([N+](=O)[O-])c1)c1ccccc1 (stereo not given)	20.6	18.7	8.0	7.1	59.8*
Oc1ccc(-c2n[nH]c(C(F)(F)F)c2-c2ccccc2)c(O)c1	56.4*	31.4	7.0	3.7	8.1
CCOc1ccc2[nH]c3c(N4CCC5(CC4)OCCO5)ncnc3c2c1	x	x	x	x	46.4
CCCNC(=O)N1C[C@@H](O)COC[C@H]2O[C@@H](CC(=O)NCc3ccncn3)CC[C@@H]21	x	x	x	-3.3	5.4
CCc1ccc2oc(C(=O)Nc3nonc3C)c(C)c2c1	36.9	34.8	-42.1	17.8	-60.4
COc1ccc(C(NC(=O)c2c(F)c(F)c(F)c(F)c2F)c2ccccc2)cc1 (stereo not given)	5.2	69.0*	4.5	67.1*	61.8*
COc1cc(C=O)ccc1O	-1.0	-2.1	x	-23.9	5.9
C[C@@H]1CN([C@@H](C)CO)C(=O)c2cc(C3=CCCCC3)cnc2O[C@@H]1CN(C)C(=O)Nc1ccc(F)cc1	x	x	x	-28.1	-2.5
Cn1c(=O)oc2cc(S(=O)(=O)N3CCc4ccccc43)ccc21	-12.0	5.0	6.5	11.3	18.8
COc1ccc(NC(=O)Nc2ccc3c(c2)C(=O)N([C@H](C)CO)C[C@H](C)[C@@H](CN(C)CC2CCCCC2)OCCCC[C@H](C)O3)cc1	x	x	x	5.0	2.0
COc1cccc(S(=O)(=O)N2CC[C@@H]3[C@H](CO)Nc4ccc(C#Cc5ccccc5)cc4[C@@H]32)c1	x	x	x	7.5	3.2
Cc1cc(C(=O)CN2C(=O)C(=O)N(Cc3ccco3)C2=O)c(C)n1CCc1ccc(F)cc1	5.7	0.3	-12.6	15.4	3.9
COc1ccccc1C#Cc1ccc([C@H]2[C@H](C#N)N(C(=O)C3CCCCC3)[C@H]2CO)cc1	x	x	x	82.6*	-5.6
C[C@@H]1CN([C@@H](C)CO)C(=O)c2cc(NC(=O)Nc3ccc(F)cc3)ccc2O[C@H]1CN(C)C	x	x	x	-7.2	5.7
Fc1ccc(-c2noc(-c3ccc4c(c3)CCO4)n2)cc1	61.0*	15.0	-11.9	39.5	38.9
COC1C(CO)OC(n2c3c(Cl)cccc3c3c4c(c5c6cccc(Cl)c6[nH]c5c32)C(=O)NC4=O)C(O)C1O (stereo not given)	-0.1	18.4	59.7*	60.2*	56.0*
C[C@@H]1CN([C@@H](C)CO)C(=O)CCCn2cc(nn2)CO[C@@H]1CN(C)C(=O)CCC(F)(F)F	x	x	x	5.7	-2.4
C[C@H](CO)N1C[C@H](C)[C@H](CN(C)Cc2ccc(C(F)(F)F)cc2)Oc2ccc(NC(=O)Nc3ccc4c(c3)OCO4)cc2C1=O	x	x	x	4.4	-1.2
C[C@H](CO)N1C[C@H](C)[C@H](CN(C)Cc2ccc(Oc3ccccc3)cc2)OCc2cn(nn2)CCCC1=O	x	x	x	-1.5	-2.5
O=C1NC(Cc2ccc(O)cc2)c2nc3cc(F)c(F)cc3c(=O)n2-c2cc3ccccc3cc21 (stereo not given)	36.9	23.1	-2.2	26.8	20.6
NC(=O)c1c(NC(=O)c2ccccc2)sc2c1CCC2	6.8	-40.6	-35.7	x	-103.9

Screens deposited in PubChem BioAssay by several laboratories.
